# In PubChem BioAssay (EPA / NIEHS):
# Inconclusive results are not listed. Calls of active or inactive are those of the source. The calls were made as follows, unless noted: active = hit-call score of the fitted dose curve at least 0.9, where 1 is the maximum; inactive = score below 0.9.
# How the values were obtained:
# [1] = ATG_NFI_CIS: Attagene CIS-FACTORIAL HepG2 Assay for human Nuclear Factor I (NFI) (AID 2282989); conditions: HepG2 cis-regulatory reporter, NFI response element transcription; actives raise or lower the signal
# How it was run: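 Read-out: reporter mRNA via RT-PCR plus capillary electrophoresis with fluorescence detection. Transiently transfected HepG2 (endogenous TF activity on cis promoters), 24 h compound exposure; gain or loss of signal fitted against DMSO.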
# [2] = target: Myc proto-oncogene protein (Homo sapiens) (UniProt P01106); experiment: ATG_Myc_CIS: Attagene CIS-FACTORIAL HepG2 Assay for human Myelocytomatosis (Myc) Proto-Oncogene Transcription Factor (AID 2282990); conditions: HepG2, Attagene cis-reporter transcription factor activity; actives raise or lower the signal
# Myc proto-oncogene protein (Homo sapiens), sequence (P01106 whole entry, looked up): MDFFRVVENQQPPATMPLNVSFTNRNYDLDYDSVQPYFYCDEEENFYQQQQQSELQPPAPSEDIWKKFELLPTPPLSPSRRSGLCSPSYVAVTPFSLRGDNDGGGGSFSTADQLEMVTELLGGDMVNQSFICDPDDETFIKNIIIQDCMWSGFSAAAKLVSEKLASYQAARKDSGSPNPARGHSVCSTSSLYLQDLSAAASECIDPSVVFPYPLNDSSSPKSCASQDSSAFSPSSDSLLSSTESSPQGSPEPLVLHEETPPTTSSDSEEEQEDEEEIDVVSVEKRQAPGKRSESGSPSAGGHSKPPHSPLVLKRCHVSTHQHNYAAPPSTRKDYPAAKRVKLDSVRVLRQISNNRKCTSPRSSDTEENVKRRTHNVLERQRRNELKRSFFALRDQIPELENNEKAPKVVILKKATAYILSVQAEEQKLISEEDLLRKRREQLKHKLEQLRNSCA
# How it was run: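 DMSO-normalised, bidirectionally fitted reporter mRNA signal. HepG2 cells transfected with cis reporter constructs, treated 24 h; transcripts detected by RT-PCR, 6-FAM primer extension and CE.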
# [3] = ATG_NRF2_ARE_CIS: Attagene CIS-FACTORIAL HepG2 Assay for human Nuclear Factor Erythroid 2 Related Factor 2 (NFR2) response to Antioxidant Response Elements (ARE) (AID 2282992); conditions: HepG2 Attagene ARE/NRF2 reporter, transcription factor activity; actives raise or lower the signal;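 as to AC50: reporter mRNA level measured by RT-PCR and capillary electrophoresis fluorescence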
# How it was run: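 Endogenous transcription factor activity in human liver HepG2 cells is tracked via a cis-element-driven reporter within a multiplexed set. mRNA induction is read by RT-PCR and capillary electrophoresis after 24 h, with DMSO as baseline.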
# [4] = ATG_Oct_MLP_CIS: Attagene CIS-FACTORIAL HepG2 Assay for human Octamer-Binding Transcription Factor (Oct) (AID 2282993); conditions: HepG2 Attagene cis-factorial Oct reporter, mRNA; actives raise or lower the signal
# How it was run: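 Read-out: reporter mRNA via RT-PCR plus capillary electrophoresis of 6-FAM-labelled fragments. Transiently transfected HepG2, 24 h exposure, endogenous TF activity on cis elements. Gain or loss of signal fitted relative to DMSO.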
# [5] = target: Cellular tumor antigen p53 (Homo sapiens) (UniProt P04637); experiment: ATG_p53_CIS: Attagene CIS-FACTORIAL HepG2 Assay for human p53 Transcription Factor (AID 2282994); conditions: HepG2 p53 cis-element reporter, Attagene mRNA; actives raise or lower the signal
# Cellular tumor antigen p53 (Homo sapiens), sequence (P04637 whole entry, looked up, the tested form may be a part): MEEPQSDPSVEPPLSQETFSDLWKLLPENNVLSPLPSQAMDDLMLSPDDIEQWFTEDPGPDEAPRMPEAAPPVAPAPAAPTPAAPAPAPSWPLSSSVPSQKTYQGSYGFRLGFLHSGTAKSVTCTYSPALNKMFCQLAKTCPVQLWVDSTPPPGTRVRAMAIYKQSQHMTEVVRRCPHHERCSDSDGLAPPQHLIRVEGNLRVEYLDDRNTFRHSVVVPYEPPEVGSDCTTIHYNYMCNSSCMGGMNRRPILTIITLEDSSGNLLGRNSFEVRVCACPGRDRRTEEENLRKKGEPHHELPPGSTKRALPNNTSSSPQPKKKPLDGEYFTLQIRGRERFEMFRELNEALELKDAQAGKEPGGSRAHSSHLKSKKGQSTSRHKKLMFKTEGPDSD
# How it was run: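 Steps: transfect HepG2 with multiplexed cis reporter constructs; dose chemicals 24 h; extract RNA, reverse-transcribe, PCR-amplify reporter sequences; FAM-label, HpaI-digest, resolve fragments by CE. Activity fitted both directions relative to DMSO.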
# [6] = BSK_3C_TissueFactor: BioMAP Diversity Plus: 3C Assay for Tissue Factor Biomarker Activity (AID 2282997); conditions: BioMAP 3C HUVEC, tissue factor biomarker readout; actives raise or lower the signal
# How it was run: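 HUVEC, 3C system, 24 h post-dose; Tissue Factor by ELISA; bidirectional fit vs DMSO baseline.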
# [7] = BSK_3C_uPAR: BioMAP Diversity Plus: 3C Assay for Urokinase-type plasminogen activator receptor (uPAR) Biomarker Activity (AID 2282998); conditions: BioMAP 3C HUVEC, uPAR biomarker ELISA; actives raise or lower the signal
# How it was run: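 HUVEC primary cells; 24 h post-dose; uPAR by ELISA; gain or loss of signal fitted bidirectionally vs DMSO baseline.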
# [8] = BSK_3C_VCAM1: BioMAP Diversity Plus: 3C Assay for Vascular cell adhesion molecule 1 (VCAM1) Biomarker Activity (AID 2282999); conditions: BioMAP 3C HUVEC, VCAM1 ELISA, cytokine-stimulated; actives raise or lower the signal
# How it was run: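 Vascular primary endothelium (human umbilical vein) was exposed to chemicals and assayed 24 h later. VCAM-1 levels came from ELISA, with DMSO serving as baseline for bidirectional fitting.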
# [9] = BSK_4H_Eotaxin3: BioMAP Diversity Plus: 4H Assay for Eotaxin 3 Biomarker Activity (AID 2283000); conditions: primary human endothelial cells (HUVEC); actives raise or lower the signal;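 also: CCL26 protein level quantified by ELISA in parallel with SRB cytotoxicity check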
# How it was run: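 Readout is Eotaxin-3 (CCL26) level by ELISA in primary human umbilical vein endothelial cells harvested 24 h after chemical exposure; activity fitted in both directions against DMSO control.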
# [10] = target: human Peroxisome Proliferator-activated Receptor alpha (PPARa), PPARA (gene 5465) (UniProt Q07869); experiment: ATG_PPARa_TRANS: Attagene TRANS-FACTORIAL HepG2 Assay for human Peroxisome Proliferator-activated Receptor alpha (PPARa) (AID 2283001; active = hit-call score of the fitted dose curve at least 0.9, where 1 is the maximum)
# human Peroxisome Proliferator-activated Receptor alpha (PPARa), PPARA (gene 5465), sequence (Q07869 whole entry, looked up, the tested form may be a part): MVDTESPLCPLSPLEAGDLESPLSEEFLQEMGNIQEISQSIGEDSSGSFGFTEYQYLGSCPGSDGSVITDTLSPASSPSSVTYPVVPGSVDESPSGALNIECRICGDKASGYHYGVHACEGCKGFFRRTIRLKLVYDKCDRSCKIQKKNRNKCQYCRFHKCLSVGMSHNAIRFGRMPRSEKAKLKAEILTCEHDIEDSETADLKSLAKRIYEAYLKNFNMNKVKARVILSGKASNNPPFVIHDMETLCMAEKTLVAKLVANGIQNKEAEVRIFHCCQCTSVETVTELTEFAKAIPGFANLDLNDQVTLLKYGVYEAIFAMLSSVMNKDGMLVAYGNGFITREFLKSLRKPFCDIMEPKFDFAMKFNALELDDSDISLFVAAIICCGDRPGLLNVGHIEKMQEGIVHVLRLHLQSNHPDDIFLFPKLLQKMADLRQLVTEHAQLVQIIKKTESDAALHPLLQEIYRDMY
# How it was run: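 Exposure: 24 h, transiently transfected HepG2 cells. Endpoint: GAL4-UAS reporter mRNA, RT-PCR with capillary electrophoresis fluorescence. Baseline: DMSO; increases fitted.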
# [11] = read-out: Intercellular Adhesion Molecule 1 (ICAM1), ICAM1 (gene 3383); experiment: BSK_3C_ICAM1: BioMAP Diversity Plus: 3C Assay for Intercellular Adhesion Molecule 1 (ICAM1) Biomarker Activity (AID 2283003); conditions: primary human endothelial cells (HUVEC); actives raise or lower the signal
# How it was run: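 Using DMSO as baseline, bidirectional curve fitting was applied to ICAM-1 ELISA signals from HUVEC in the 3C system, measured 24 h after compound addition.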
# [12] = target: human Retinoic Acid Receptor beta (RARb), RARB (gene 5915) (UniProt P10826); experiment: ATG_RARb_TRANS: Attagene TRANS-FACTORIAL HepG2 Assay for human Retinoic Acid Receptor beta (AID 2283004; active = hit-call score of the fitted dose curve at least 0.9, where 1 is the maximum)
# human Retinoic Acid Receptor beta (RARb), RARB (gene 5915), sequence (P10826 whole entry, looked up, the tested form may be a part): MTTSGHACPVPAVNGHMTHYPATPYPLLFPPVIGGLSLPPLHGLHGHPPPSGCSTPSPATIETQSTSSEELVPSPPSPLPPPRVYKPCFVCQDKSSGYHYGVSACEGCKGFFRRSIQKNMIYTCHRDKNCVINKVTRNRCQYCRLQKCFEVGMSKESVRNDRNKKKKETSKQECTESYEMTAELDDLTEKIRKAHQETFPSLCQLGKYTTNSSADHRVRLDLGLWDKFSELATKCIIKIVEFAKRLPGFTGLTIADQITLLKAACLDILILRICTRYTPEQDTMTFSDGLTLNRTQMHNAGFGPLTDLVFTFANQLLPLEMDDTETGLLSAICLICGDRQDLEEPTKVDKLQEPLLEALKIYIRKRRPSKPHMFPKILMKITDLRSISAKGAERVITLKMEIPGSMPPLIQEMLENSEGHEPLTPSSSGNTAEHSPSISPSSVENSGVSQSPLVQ
# How it was run: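 Readout is reporter mRNA induction: RNA reverse-transcribed, PCR-amplified, FAM-labelled, HpaI-cut and resolved by capillary electrophoresis. Transiently transfected HepG2 cells carrying exogenous NR–Gal4 chimeras were dosed for 24 h; activity fitted upward relative to DMSO.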
# [13] = target: Retinoic acid receptor alpha (Homo sapiens) (UniProt P10276); experiment: ATG_RARa_TRANS: Attagene TRANS-FACTORIAL HepG2 Assay for human Retinoic Acid Receptor alpha (RARa) (AID 2283005; active = hit-call score of the fitted dose curve at least 0.9, where 1 is the maximum)
# Retinoic acid receptor alpha (Homo sapiens), sequence (P10276 whole entry, looked up, the tested form may be a part): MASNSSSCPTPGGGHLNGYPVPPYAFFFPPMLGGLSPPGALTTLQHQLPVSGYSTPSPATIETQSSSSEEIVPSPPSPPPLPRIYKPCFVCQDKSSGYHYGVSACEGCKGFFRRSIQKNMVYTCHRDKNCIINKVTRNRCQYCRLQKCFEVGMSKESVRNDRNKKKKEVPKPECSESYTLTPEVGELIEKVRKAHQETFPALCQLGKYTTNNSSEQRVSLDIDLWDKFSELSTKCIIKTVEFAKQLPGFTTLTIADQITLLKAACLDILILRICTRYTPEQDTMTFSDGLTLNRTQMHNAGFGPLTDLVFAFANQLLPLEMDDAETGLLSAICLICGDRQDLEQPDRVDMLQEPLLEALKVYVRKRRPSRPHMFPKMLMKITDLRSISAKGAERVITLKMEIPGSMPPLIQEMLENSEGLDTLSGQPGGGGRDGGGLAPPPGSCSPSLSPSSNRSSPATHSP
# How it was run: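 HepG2 cells transiently transfected with multiple reporter units expressing chimeric RARα-GAL4 fusion, with GAL4-UAS-driven reporters. After 24 h compound exposure, reporter mRNA induction quantified by RT-PCR and capillary electrophoresis with fluorescent labeling; gain-of-signal fitted relative to DMSO control.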
# [14] = BSK_3C_Proliferation: Cell Proliferation Assessment in the BioMAP Diversity Plus: 3C Assay (AID 2283006); conditions: primary human endothelial cells (HUVEC);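 as to AC50: potency may reflect either rise or fall in cell number versus DMSO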
# How it was run: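 Measured here: sulforhodamine B (0.1%) staining of TCA-fixed sub-confluent umbilical vein endothelial cultures 48 h post-dosing, absorbance 560 nm. DMSO served as negative control and baseline; both signal gain and loss were modelled.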
# [15] = target: Peroxisome proliferator-activated receptor gamma (Homo sapiens) (UniProt P37231); experiment: ATG_PPARg_TRANS: Attagene TRANS-FACTORIAL HepG2 Assay for human Peroxisome Proliferator-activated Receptor-gamma (PPARg) (AID 2283007; active = hit-call score of the fitted dose curve at least 0.9, where 1 is the maximum)
# Peroxisome proliferator-activated receptor gamma (Homo sapiens), sequence (P37231 whole entry, looked up, the tested form may be a part): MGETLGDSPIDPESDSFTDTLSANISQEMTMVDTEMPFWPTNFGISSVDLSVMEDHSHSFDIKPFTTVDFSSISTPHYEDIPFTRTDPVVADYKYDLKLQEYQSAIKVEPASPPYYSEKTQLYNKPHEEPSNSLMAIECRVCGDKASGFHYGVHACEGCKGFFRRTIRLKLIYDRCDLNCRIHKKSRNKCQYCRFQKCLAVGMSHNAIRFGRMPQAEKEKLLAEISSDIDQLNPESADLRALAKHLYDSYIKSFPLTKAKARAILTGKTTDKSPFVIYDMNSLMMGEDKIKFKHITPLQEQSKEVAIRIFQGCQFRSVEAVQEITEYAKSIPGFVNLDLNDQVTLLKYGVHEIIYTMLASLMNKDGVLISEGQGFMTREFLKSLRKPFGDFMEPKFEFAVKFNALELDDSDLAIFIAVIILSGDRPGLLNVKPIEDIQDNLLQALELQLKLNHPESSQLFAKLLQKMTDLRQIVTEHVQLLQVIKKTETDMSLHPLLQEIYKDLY
# How it was run: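 Read-out: reporter mRNA induction, detected by fluorescence after RT-PCR and capillary electrophoresis. Transiently transfected human HepG2 liver cells carrying a chimeric NR-Gal4 construct were dosed for 24 h; activity was fitted upward relative to DMSO.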
# [16] = target: human Retinoic Acid Receptor gamma (RARg), RARG (gene 5916) (UniProt P13631); experiment: ATG_RARg_TRANS: Attagene TRANS-FACTORIAL HepG2 Assay for human Retinoic Acid Receptor gamma (RARg) (AID 2283009; active = hit-call score of the fitted dose curve at least 0.9, where 1 is the maximum)
# human Retinoic Acid Receptor gamma (RARg), RARG (gene 5916), sequence (P13631 whole entry, looked up, the tested form may be a part): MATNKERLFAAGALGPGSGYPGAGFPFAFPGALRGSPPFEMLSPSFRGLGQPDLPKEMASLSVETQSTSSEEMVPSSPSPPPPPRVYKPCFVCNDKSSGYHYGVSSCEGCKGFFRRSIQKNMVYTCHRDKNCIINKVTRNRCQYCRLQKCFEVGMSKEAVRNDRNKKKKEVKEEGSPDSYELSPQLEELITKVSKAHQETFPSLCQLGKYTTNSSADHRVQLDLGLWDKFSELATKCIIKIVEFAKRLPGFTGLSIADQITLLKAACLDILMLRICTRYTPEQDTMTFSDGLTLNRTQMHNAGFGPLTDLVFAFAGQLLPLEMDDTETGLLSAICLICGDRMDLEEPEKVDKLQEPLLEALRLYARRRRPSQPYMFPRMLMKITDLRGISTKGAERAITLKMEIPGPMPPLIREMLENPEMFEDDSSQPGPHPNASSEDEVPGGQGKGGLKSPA
# How it was run: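 Gain-of-signal relative to DMSO is reported from fluorescent capillary electrophoresis of RT-PCR reporter products. These came from HepG2 cells expressing transfected RARg-GAL4 chimeras with UAS reporters, harvested 24 h after dosing.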
# [17] = target: human RAR-related Orphan Receptor beta (RORb), RORB (gene 6096) (UniProt Q92753); experiment: ATG_RORb_TRANS: Attagene TRANS-FACTORIAL HepG2 Assay for human RAR-related Orphan Receptor beta (RORb) (AID 2283010; active = hit-call score of the fitted dose curve at least 0.9, where 1 is the maximum)
# human RAR-related Orphan Receptor beta (RORb), RORB (gene 6096), sequence (Q92753 whole entry, looked up, the tested form may be a part): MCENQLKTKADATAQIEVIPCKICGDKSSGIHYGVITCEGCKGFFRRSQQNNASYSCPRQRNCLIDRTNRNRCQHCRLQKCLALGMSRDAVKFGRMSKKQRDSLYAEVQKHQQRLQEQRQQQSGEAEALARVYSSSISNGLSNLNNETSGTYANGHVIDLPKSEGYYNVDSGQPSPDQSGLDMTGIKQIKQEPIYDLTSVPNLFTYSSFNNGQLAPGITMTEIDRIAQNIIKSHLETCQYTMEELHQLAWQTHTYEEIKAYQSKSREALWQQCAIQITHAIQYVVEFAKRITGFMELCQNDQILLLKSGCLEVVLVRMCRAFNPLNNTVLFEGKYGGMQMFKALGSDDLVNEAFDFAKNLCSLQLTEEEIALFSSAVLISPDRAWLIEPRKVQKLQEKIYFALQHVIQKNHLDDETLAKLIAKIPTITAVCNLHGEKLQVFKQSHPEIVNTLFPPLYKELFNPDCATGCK
# How it was run: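 Multiplexed transcription-factor reporter assay: HepG2 cells transiently carrying NR-Gal4/GAL4-UAS constructs, 24 h treatment, mRNA quantified by RT-PCR plus capillary electrophoresis fluorescence; activity scored as induction over DMSO.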
# [18] = target: Nuclear receptor subfamily 1 group I member 2 (Homo sapiens) (UniProt O75469); experiment: ATG_PXR_TRANS: Attagene TRANS-FACTORIAL HepG2 Assay for human Pregnane X Receptor (PXR) (AID 2283008; active = hit-call score of the fitted dose curve at least 0.9, where 1 is the maximum)
# Nuclear receptor subfamily 1 group I member 2 (Homo sapiens), sequence (O75469 whole entry, looked up, the tested form may be a part): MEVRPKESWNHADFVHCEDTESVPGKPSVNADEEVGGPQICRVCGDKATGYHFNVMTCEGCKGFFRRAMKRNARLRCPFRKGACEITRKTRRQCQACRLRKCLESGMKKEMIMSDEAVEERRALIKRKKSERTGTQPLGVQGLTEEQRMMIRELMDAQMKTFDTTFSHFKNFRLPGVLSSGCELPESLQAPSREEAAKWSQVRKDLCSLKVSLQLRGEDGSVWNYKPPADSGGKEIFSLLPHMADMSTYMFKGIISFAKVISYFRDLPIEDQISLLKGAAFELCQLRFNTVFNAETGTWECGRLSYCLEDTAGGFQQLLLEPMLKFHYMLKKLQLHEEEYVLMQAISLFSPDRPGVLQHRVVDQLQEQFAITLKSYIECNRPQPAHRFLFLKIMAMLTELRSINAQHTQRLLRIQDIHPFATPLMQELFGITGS
# How it was run: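 HepG2 transfected (FuGene 6) with GAL4-UAS reporter units + PXR-Gal4 chimera; dosed 24 h. Total RNA → oligo(dT) RT → PCR → 6-FAM primer extension → HpaI cut → CE. Gain-of-signal vs DMSO.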
# [19] = ATG_NF_kB_CIS: Attagene CIS-FACTORIAL HepG2 Assay for human Nuclear Factor Kappa B (NF-kB) (AID 2282991); conditions: HepG2 Attagene cis-factorial NF-kB reporter mRNA; actives raise or lower the signal
# How it was run: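 Read-out: reporter transcript levels quantified by RT-PCR plus capillary electrophoresis of 6-FAM-labelled, HpaI-cut fragments. Transfected HepG2 cells, 24 h compound exposure, endogenous NF-kB-driven cis element; gain or loss scored versus DMSO.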
smiles,measurement,setting,value
Oc1ccccc1O,outcome,[1],inactive
same,outcome,[2],inactive
same,AC50,[3],13.1 µM (active)
same,AC50,[4],31.1 µM (active)
same,outcome,[5],inactive
same,AC50,[6],2.96 µM (active)
same,outcome,[7],inactive
same,AC50,[8],2.17 µM (active)
same,outcome,[9],inactive
same,outcome,[10],inactive
same,outcome,[11],inactive
same,outcome,[12],inactive
same,outcome,[13],inactive
same,AC50,[14],10.1 µM (active)
same,outcome,[15],inactive
same,outcome,[16],inactive
same,outcome,[17],inactive
O=C1NC(=O)C(c2ccccc2)(c2ccccc2)N1,outcome,[1],inactive
same,outcome,[2],inactive
same,outcome,[3],inactive
same,outcome,[4],inactive
same,outcome,[6],inactive
same,outcome,[7],inactive
same,outcome,[8],inactive
same,outcome,[9],inactive
same,outcome,[11],inactive
same,outcome,[14],inactive
same,outcome,[15],inactive
same,outcome,[18],inactive
CCCCc1nc2cccnc2n1Cc1ccc(-c2ccccc2-c2nnn[nH]2)cc1,outcome,[1],inactive
same,outcome,[19],inactive
same,AC50,[3],100 µM (active)
same,outcome,[4],inactive
same,outcome,[5],inactive
same,outcome,[6],inactive
same,outcome,[7],inactive
same,outcome,[8],inactive
same,outcome,[9],inactive
same,outcome,[10],inactive
same,outcome,[11],inactive
same,outcome,[14],inactive
same,AC50,[15],4.39 µM (active)
same,AC50,[18],27.4 µM (active)
same,outcome,[17],inactive
